From PubChem BioAssay
Mcl-1 Bim block: inhibitors of Bim peptide binding to Mcl-1, primary screen, biochemical, bead-based flow cytometry, multiplex; Induced myeloid leukemia cell differentiation protein Mcl-1 (Homo sapiens), Q07820; hit rate 0.1% among 190,000; Bim peptide-Mcl-1 binding; inhibition, % at 10 µM; in the data active = inhibition above about 40%
Target sequence (Q07820 whole entry, looked up): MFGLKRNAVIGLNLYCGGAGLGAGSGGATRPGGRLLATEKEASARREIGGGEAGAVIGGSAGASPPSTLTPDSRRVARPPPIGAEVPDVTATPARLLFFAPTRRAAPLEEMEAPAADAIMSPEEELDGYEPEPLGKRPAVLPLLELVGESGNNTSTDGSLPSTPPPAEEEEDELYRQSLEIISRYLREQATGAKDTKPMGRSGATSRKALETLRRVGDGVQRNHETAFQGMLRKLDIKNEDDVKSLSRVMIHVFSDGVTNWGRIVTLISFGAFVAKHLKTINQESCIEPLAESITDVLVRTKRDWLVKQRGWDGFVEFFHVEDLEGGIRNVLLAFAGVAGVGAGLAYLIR
L929 necroptosis: inhibitors of zVAD-triggered necroptosis, primary screen, L929 cells | L929 zVAD necroptosis rescue, ATP luminescence, 24 h; with zVAD 60 µM | viability rescue, % at 10 µM | hit rate 0.38% among 220,000 | AID 1377, 2008;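 active = activation, scaled between plate controls, above about 75%, limit read from the data; inactive = activation under that limit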
TNF death inh: inhibitors of TNF-alpha triggered necroptosis, primary screen, cell-based, Jurkat FADD-/-, single concentration; Jurkat FADD-/- TNF necroptosis rescue, ATP luminescence, 24 h; 0 = TNF only, 100 = no-TNF cells; activation (protection from cell death), % at 10 µM; hit rate 0.068% among 220,000;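 active = activation, meaning protection from cell death, of at least 50% relative to plate controls; inactive = activation below 50%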;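 also: necroptosis triggered by 40 ng/mL TNF-alpha added together with compound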
Mcl1 Bid PPI: Mcl-1/Bid binding inhibitors, primary screen, biochemical, TR-FRET, 1536-well | TR-FRET Mcl-1/Bid-Dy647 peptide binding | inhibition, % at 21.7 µM | hit rate 0.97% among 220,000 | AID 1021, 2008;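 active = compounds that cut the binding signal by more than half at the single screening dose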;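 also: His-tagged Mcl-1 with europium anti-His antibody binding Bid BH3 peptide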
Mcl1-Noxa inh: Mcl-1/Noxa binding inhibitors, primary screen, biochemical, TR-FRET, 1536-well. inhibition, % at 21.7 µM. TR-FRET Mcl-1/Noxa peptide binding, 2 h. Induced myeloid leukemia cell differentiation protein Mcl-1 (Homo sapiens), Q07820. AID 1022, 2008. hit rate 1.5% among 220,000;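 active = compounds that cut the protein-peptide binding signal by more than 50% relative to plate controls in a single-dose test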;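 also: His-tagged Mcl-1 with rhodamine Noxa BH3 peptide and terbium anti-His antibody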
MCL1 BIM primary: inhibitors of MCL1 binding to BIM-BH3, primary screen, biochemical, fluorescence polarization; inhibition, % at 10.9 µM; hit rate 0.68% among 320,000; Induced myeloid leukemia cell differentiation protein Mcl-1 (Homo sapiens), Q07820; GST-MCL1 / FITC-Bim-BH3 fluorescence polarization;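 active = inhibition above the mean inhibition of all tested compounds plus 3 SD, set per campaign, cut at about 40% in these data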;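 also: higher means more loss of mP so more displacement of Bim peptide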
BCLXL inh confirm: Bcl-xL inhibitors blocking Bim BH3 binding, confirmation, counter-screen for MCL1 inhibitor project, biochemical, fluorescence polarization | shares compounds with MCL1 BIM primary | GST-Bcl-xL / FITC-Bim BH3 peptide FP binding | inhibition, % at 10.9 µM | hit rate 54% among 1,700 | AID 2166, 2009;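 active = inhibition above a cutoff equal to the mean inhibition of all tested compounds plus 3 SD, cut at about 30% in these data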
Target sequence (Q07817 whole entry, looked up): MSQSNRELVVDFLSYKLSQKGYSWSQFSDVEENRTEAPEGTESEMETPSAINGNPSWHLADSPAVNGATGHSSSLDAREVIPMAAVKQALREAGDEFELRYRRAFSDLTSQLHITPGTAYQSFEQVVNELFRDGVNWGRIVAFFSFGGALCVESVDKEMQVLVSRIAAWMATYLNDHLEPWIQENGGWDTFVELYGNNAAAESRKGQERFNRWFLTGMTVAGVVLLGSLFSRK
MCL1 inh confirm: inhibitors of MCL1 binding to BIM-BH3, confirmation, biochemical, fluorescence polarization, triplicate. hit rate 61% among 1,700. inhibition, % at 10.9 µM. shares compounds with MCL1 BIM primary. AID 2168, 2009. GST-MCL1 / FITC-Bim-BH3 fluorescence polarization;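 active = inhibition above the average of all tested compounds plus 3 SD, cut at about 40% in these data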
Of the large screens only hits and unclear results are named; the others gave an inactive call (follow-up assays come after a bar, where shown). Sampled rows, rich in hits. Any-hit rate of the full collection: about 2.4%.

OCC1(O)OC[C@@H](O)[C@H]1O (stereo not given in full)	none (no result: Mcl-1 Bim block)
O=c1oc2ccccc2c2oc3cc(O)c(O)cc3c12	Mcl1-Noxa inh 98, MCL1 BIM primary 71 (no result: Mcl-1 Bim block) | BCLXL inh confirm 34 | MCL1 inh confirm 74
CCCn1c2ccccc2c2cnn(CC(=O)NC3CCCCC3)c(=O)c21	none (no result: Mcl-1 Bim block, L929 necroptosis, TNF death inh, Mcl1 Bid PPI, Mcl1-Noxa inh)
CCCn1c(/N=C/c2ccccc2O)nc2ccccc21	none
CCC1(C)Cc2c(C#N)c(N)sc(=S)c2CO1 (stereo not given)	none
CC(C)N=c1cc2n(-c3ccc(Cl)cc3)c3ccccc3nc-2cc1Nc1ccc(Cl)cc1	MCL1 BIM primary 118 (no result: Mcl-1 Bim block, L929 necroptosis, TNF death inh, Mcl1 Bid PPI, Mcl1-Noxa inh) | BCLXL inh confirm active | MCL1 inh confirm active
COc1ccc(CC(=O)Nc2cccc(C(=O)Nc3cccc(C)c3)c2)cc1	MCL1 BIM primary 118 | BCLXL inh confirm inactive | MCL1 inh confirm inactive
CCc1nnc(NC(=O)c2cc(-c3ccco3)nc3ccccc23)s1	Mcl1-Noxa inh 82, MCL1 BIM primary 51 | BCLXL inh confirm 32 | MCL1 inh confirm 72
O=C(C1=C(O)C(=O)N(c2nccs2)C1c1ccccc1)c1cc2ccccc2o1 (stereo not given)	MCL1 BIM primary active (no result: Mcl-1 Bim block) | BCLXL inh confirm 177 | MCL1 inh confirm active
COc1ccc(S(=O)(=O)Nc2ccc(O)c(Sc3ncn[nH]3)c2)cc1	none
COc1ccc(NC(=O)NCCN2CCN(c3cc(OC)ccc3OC)CC2)cc1	none (no result: Mcl-1 Bim block, L929 necroptosis, TNF death inh, Mcl1 Bid PPI, Mcl1-Noxa inh)
O=C(Nc1cccc(F)c1)c1ccccc1	none
COc1ccc(NS(=O)(=O)c2ccc3c(c2)NC(=O)CO3)c(OC)c1	none (no result: Mcl-1 Bim block, L929 necroptosis, TNF death inh, Mcl1 Bid PPI, Mcl1-Noxa inh)
CCN1C(=O)N[C@H](c2ccccc2)C(C(C)=O)=C1C	none (no result: Mcl-1 Bim block, L929 necroptosis, TNF death inh, Mcl1 Bid PPI, Mcl1-Noxa inh)
COc1ccc(NS(=O)(=O)c2ccc(Cl)s2)cn1	MCL1 BIM primary 78 (no result: Mcl-1 Bim block) | BCLXL inh confirm 72 | MCL1 inh confirm 94
COc1ccc(C2SCCN2C(=O)c2ccc([N+](=O)[O-])cc2)cc1 (stereo not given)	none
COC(=O)C1SCC2C(=O)N(Cc3ccccc3)CC(=O)N21 (stereo not given)	none
Cc1ccc(CNc2ccc3c(c2)OCO3)cc1	MCL1 BIM primary 159 | BCLXL inh confirm 106 | MCL1 inh confirm 135
COc1ccc2c(c1)OC[C@H]1[C@H]2N2C(=O)CN(Cc3ccc(C)cc3)C(=O)[C@@]2(C)[C@H]1c1ccccc1	none (no result: Mcl-1 Bim block, L929 necroptosis, TNF death inh, Mcl1 Bid PPI, Mcl1-Noxa inh)
Cn1c(=NC(=O)c2ccccc2[N+](=O)[O-])sc2cc(S(C)(=O)=O)ccc21	none
COc1ccc(NS(=O)(=O)c2cccc(C(=O)Nc3cccc(C(=O)O)c3)c2)cc1	MCL1 BIM primary 68 (no result: Mcl-1 Bim block, L929 necroptosis, TNF death inh, Mcl1 Bid PPI, Mcl1-Noxa inh) | BCLXL inh confirm inactive | MCL1 inh confirm inactive
COc1ccc(OC)c(C=Nc2ccccc2-c2nc3ccccc3[nH]2)c1	none
Nc1c(C(=O)Nc2ccc(S(=O)(=O)N3CCCC3)cc2)sc2nc3ccc(OC(F)(F)F)cc3cc12	MCL1 BIM primary 48 | BCLXL inh confirm 36 | MCL1 inh confirm 42
CCN(CC)CCCn1c2c(c(SCC(=O)Nc3ccc4c(c3)OCCO4)nc1=O)CCC2	none (no result: Mcl-1 Bim block, L929 necroptosis, TNF death inh, Mcl1 Bid PPI, Mcl1-Noxa inh)
COc1ccccc1CCc1nnc(CCC(=O)NCCCOc2cccnc2)o1	none
O=S(=O)(O)c1cccc2c(N=Nc3ccc(O)c4ncccc34)cccc12	MCL1 BIM primary 72 (no result: Mcl-1 Bim block, L929 necroptosis, TNF death inh, Mcl1 Bid PPI, Mcl1-Noxa inh) | BCLXL inh confirm 34 | MCL1 inh confirm 82
CC1CC(C)CN(S(=O)(=O)c2cccc3cccnc23)C1 (stereo not given)	none
O=C(NCC1CCCO1)c1cc(-c2ccco2)nc2ccccc12 (stereo not given)	MCL1 BIM primary 67 | BCLXL inh confirm inactive | MCL1 inh confirm inactive
C/C(CC(=O)Nc1ccccn1)=N\NC(=O)c1ccc([N+](=O)[O-])cc1Cl	none (no result: Mcl-1 Bim block, L929 necroptosis, TNF death inh, Mcl1 Bid PPI, Mcl1-Noxa inh)
